Tb PFK inh-1 – inhibitors of T. brucei phosphofructokinase; O15648; T. brucei PFK, ADP-Glo luminescence; Potency, µM (titrated, usually from 57.5 µM), without a hit: at the top dose activity, negative = inhibition, most hits filed as inhibitors; actives 0.17% (n = 330,000); AID 485367;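 also: 0% = uninhibited 1x PFK enzyme wells and -100% = no-enzyme wells; nearly all actives have a fitted effect of over 60% in size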
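Activity is normalized to no-enzyme wells (full inhibition) and 1.25 nM enzyme wells (no inhibition). Reaction: 0.5 mM F6P, 0.1 mM ATP, 45 min RT, ADP-Glo luminescence; concentration-response curves fitted and classed by quality.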
Tb PGK inh – inhibitors of T. brucei phosphoglycerate kinase. P07378. PGK/GAPDH coupled, Kinase-Glo luminescence, 60 min. Potency, µM (doses to about 57.5 µM), for inactives: at the highest dose activity change, negative = inhibition, most hits filed as inhibitors. actives 0.043% (n = 380,000). AID 602233; also: % is scaled to controls: 0 for no effect and ±100 for the full control effect; nearly all actives have a fitted effect of over 60% in size
Target sequence (P07378 whole entry, looked up): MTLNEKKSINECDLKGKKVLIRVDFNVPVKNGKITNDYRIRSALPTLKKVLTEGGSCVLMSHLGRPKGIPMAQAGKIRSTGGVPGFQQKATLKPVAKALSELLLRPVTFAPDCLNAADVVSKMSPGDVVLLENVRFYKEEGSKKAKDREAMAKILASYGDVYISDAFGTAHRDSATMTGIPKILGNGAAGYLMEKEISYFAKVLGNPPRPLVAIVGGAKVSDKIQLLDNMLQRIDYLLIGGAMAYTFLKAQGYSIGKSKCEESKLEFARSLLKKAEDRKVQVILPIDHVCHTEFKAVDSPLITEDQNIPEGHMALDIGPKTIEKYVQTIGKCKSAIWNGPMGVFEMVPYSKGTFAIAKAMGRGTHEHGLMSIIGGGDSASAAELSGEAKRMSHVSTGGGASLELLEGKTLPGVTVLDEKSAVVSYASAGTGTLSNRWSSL
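Luminescent ATP detection (Kinase-Glo Plus) follows a 60-minute room-temperature incubation, with wells lacking PGK as controls. Buffer: 100 mM TEA (pH 7.6), 5 mM MgCl2, 0.01% Tween-20. Coupling enzyme GAPDH (100 nM final) supplies unstable 1,3-BPG in-well.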
GLS inh – glutaminase GLS (human) inhibition | O94925 | GLS enzymatic activity, qHTS titration | Potency, µM (titrated, usually from 45.5 µM), inactives show at the top dose activity change, negative = inhibition, actives largely listed as inhibitors | actives 0.21% (n = 410,000) | AID 624170; also: % is scaled to controls: 0 for no effect and ±100 for the full control effect
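Coupled fluorescence readout: glutamate oxidase/HRP/Amplex Red detect glutamate formed by hKGA from L-glutamine (1 mM solution added). Buffer 45 mM KH2PO4 pH 8.2, 0.02% Tween-20; reads at t0 and 30 min RT.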
Pin1 inhibitor – inhibitors of human Pin1. Potency, µM (series often up to 115 µM), for the others: at the highest dose activity, negative = inhibition, usual class: inhibitors. Pin1 FP peptide displacement, HiFluor488, 10 min. Q13526. actives 0.009% (n = 390,000). AID 504891; active = well fitted inhibition curve with a large enough effect in the polarisation, with a control signal flat, not every such curve was filed as active; inconclusive = small, poorly fitted or top-dose-only effect, or effect the other way, or a change in a side signal; inactive = no such curve, though single readings can be large or run the other way; the % refers to the polarisation; also: % is scaled to controls: 0 for no effect and ±100 for the full control effect
Target sequence (Q13526 whole entry, looked up): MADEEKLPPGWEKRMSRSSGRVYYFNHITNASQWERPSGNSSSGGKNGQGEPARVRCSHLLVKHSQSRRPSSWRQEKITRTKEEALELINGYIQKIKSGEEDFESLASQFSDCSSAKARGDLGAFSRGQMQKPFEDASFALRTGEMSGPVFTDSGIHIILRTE
VDR inhibitor – blocks the human vitamin D receptor. P11473. VDR-SRC2-3 peptide fluorescence polarization, 2 h. Potency, µM, without a hit: max response, negative = inhibition, most hits filed as inhibitors. actives 0.93% (n = 400,000). AID 504847; also: % is scaled to controls: 0 for no effect and ±100 for the full control effect
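Measured by FP: displacement of SRC2-3 coactivator peptide from VDR by library compounds, following a two-hour ambient incubation.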
TbPFK ATP – Tb phosphofructokinase inhibition, orthogonal luminescence; shares compounds with Tb PFK inh-1; Tb PFK enzyme, ATP depletion, Kinase-Glo Plus luminescence; Potency, µM (series often up to 57.5 µM), for inactives: top-dose inhibition; actives 47% (n = 1,100); AID 504636; calls by dose curve; also: nearly all actives have a fitted effect of over 60% in size
Tb PFK inh-2 – validation of T. brucei phosphofructokinase inhibitors; Potency, µM (series often up to 57.5 µM), without a hit: at the highest dose activity change, negative = inhibition, usual class: inhibitors; actives 41% (n = 1,100); shares compounds with Tb PFK inh-1; AID 504637; purified T. brucei PFK, ADP-Glo luminescence, 45 min;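 also: plate controls were full PFK enzyme control for no effect and no enzyme control for full effect; nearly all actives have a fitted effect of over 60% in size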
An asterisk follows results filed as active; i = inactive; ? = inconclusive; / = no result shown; ! = not confirmed by another sample; [ ] = dose if it differs, or a comment. Rows were chosen to be rich in hits. Some 1.1% of all compounds tested hit in one or more screens of this group. Unless noted, calls follow the shape of the dose curve; as a rule, active = well fitted curve in the direction sought with a large enough effect; inconclusive = small, poorly fitted or top-dose-only effect, or another doubt; inactive = no such curve, though single readings can be large; an effect the other way counts as inactive or inconclusive. Potency is read from the fitted curve at half-maximal effect.

SMILES | Tb PFK inh-1 | Tb PGK inh | GLS inh | Pin1 inhibitor | VDR inhibitor | TbPFK ATP | Tb PFK inh-2
CCOP(=O)(OCC)O/C(=C/Cl)c1ccc(Cl)cc1Cl | / | / | 2.9% | / | 2.6% | / | /
C=CCN1CCC23c4c5ccc(O)c4OC2/C(=N/N=C2\CCC4(O)C6Cc7ccc(O)c8c7C4(CCN6CC=C)C2O8)CCC3(O)C1C5 (stereo not given) | / | / | / | / | -11.9% | / | /
C=CCC1=C(C)C(OC(=O)C2C(C=C(C)C)C2(C)C)CC1=O (stereo not given) | / | / | -13.6%[99.4 µM] | / | / | / | /
CCOC(=O)c1cn(Cc2cccc(Cl)c2)nn1 | ? | 7.5% | -1.6% | -2.8% | -12.5% | 26.9µM* | ?
CCOC(=O)c1c(N)n(Cc2ccco2)c2nc3ccccc3nc12 | -5.2% | i | 0.1% | ? | -1.5% | / | /
N#Cc1ccc2ccn(CC(=O)NCc3ccccc3)c2c1 | ? | -2.4% | 10.2% | 17.8% | -4.6% | ? | 21.3µM*
Nc1nnc(Cc2ccc(Cl)c(Cl)c2)s1 | 19µM* | -6.0% | 2.9% | -1.7% | -6.3% | 7.57µM* | 19µM*
O=C(CSc1ccc(Cl)cc1)NCc1ccco1 | ? | -10.2% | 5.9% | -5.4% | -9.1% | 13.9% | -17.4%
S=C(NCc1ccc(Cl)cc1)Nc1ccncc1 | 8.49µM* | -6.0% | 12.1% | -6.0% | -14.2% | 7.57µM* | 12µM*
Cc1c(Cl)c(=O)oc2cc(OP(=O)(OCCCl)OCCCl)ccc12 | / | / | 1.4% | / | -19.5% | / | /
CN1[C@@H]2CC[C@H]1CC(OC(c1ccc(F)cc1)c1ccc(F)cc1)C2 (stereo not given in full) | / | / | / | / | -17.4% | / | /
COc1cccc(CC(=O)N2CCN(Cc3cccc(Cl)c3)CC2)c1 | -2.5% | -11.1% | 4.2% | 3.1% | 2.2% | / | /
COc1ccccc1Cn1c(SCC(=O)C(C)(C)C)nc2cc(C(=O)N3CCC4(CC3)OCCO4)ccc2c1=O | -1.9% | / | / | / | / | / | /
O=C(NCc1ccco1)c1ccc2c(=O)n(Cc3ccco3)c(SCC(=O)N3CCCC3)nc2c1 | ? | ? | 0.2% | ? | 6.0% | ? | ?
COc1ccc(OCC(=O)Nc2ccc(Cl)cc2C(=O)c2ccccc2)cc1 | -4.7% | -7.1% | 0.6% | -0.5% | 17.2% | / | /
CC(C)C(C(=O)O)N1C(=O)/C(=C/C=C/c2ccco2)SC1=S (stereo not given) | ? | 8.91µM* | ? | ? | -31.5% | 8.49µM* | 21.3µM*
Cc1c(N2C(=O)/C(=C\c3ccccc3O)SC2=S)c(=O)n(-c2ccccc2)n1C | 21.3µM* | i | -5.0% | -1.1% | ? | ? | -29.8%
COc1cc(CC(C)N)c(OC)cc1C (stereo not given) | / | / | -1.7%[99.4 µM] | / | / | / | /
CN(CC(=O)NC(=O)NCc1ccco1)CC(=O)Nc1ccccc1Cl | ? | -4.7% | -6.3% | -0.6% | 6.7% | / | /
CC(C)OCCCNC(=O)c1c(N)n(CC2CCCO2)c2nc3ccccc3nc12 (stereo not given) | 3.8% | 8.8%[11.5 µM] | -0.7% | 4.8% | ? | / | /
O=S1(=O)CCN(Cc2ccc(Cl)c(C(F)(F)F)c2)CC1 | ? | -2.8% | 16.8% | 1.4% | 16.1% | 23.9µM* | ?
O=C(/C=C/c1ccc(Cl)cc1)N[C@@]12CCC(=O)[C@@H]3Oc4c(O)ccc5c4[C@@]31CCN(CC1CC1)C2C5 | / | / | / | / | 0.6% | / | /
CSCC[C@H](NC(=O)[C@H](Cc1ccccc1)NC(=O)CNC(=O)CNC(=O)[C@@H](N)Cc1ccc(O)cc1)C(=O)O | / | / | / | / | -1.5% | / | /
O=C(CSc1nc2ccccc2c(=O)[nH]1)NCc1ccc(Cl)cc1 | -1.8% | -7.8% | 4.1% | ? | 6.1% | / | /
Nc1ncnc2c1ccn2[C@@H]1O[C@H](CO)[C@@H](O)[C@H]1O | / | -3.9% | -6.2% | -0.4% | 12.1% | / | /
SMILES | Tb PFK inh-1 | Tb PGK inh | GLS inh | Pin1 inhibitor | VDR inhibitor | TbPFK ATP | Tb PFK inh-2
C[C@@H]1Cc2c(Cl)cc(C(=O)N[C@@H](Cc3ccccc3)C(=O)O)c(O)c2C(=O)O1 | / | / | / | / | 0.3% | / | /
CCCNC(=O)Cn1sc2nc(C)cc(C)c2c1=O | 8.49µM* | 1.6% | 35.1% | 0.7% | 5.01µM* | ? | 8.49µM*
CCC(=O)Nc1ccc(Cl)c(Cl)c1 | / | 1.8% | 2.4% | 1.5% | -3.6% | / | /
Cc1cc([N+](=O)[O-])nn1CCCC(=O)Nc1sc2c(c1C(N)=O)CCCC2 | ? | 7.8% | -14.4% | -1.5% | 31.6µM* | 26.9µM* | 23.9µM*
Cc1cc(NS(=O)(=O)c2ccc(NC(=O)COc3ccc(Cl)cc3Cl)cc2)no1 | 2.69µM* | -2.1% | 2.8% | 2.4% | -5.6% | 1.51µM* | 1.69µM*
O=C(Nc1ccccc1)N1CC[C@@]2(CCCNC2)C1 | / | / | / | / | -21.6% | / | /
CC1C(=O)OC2CCN3CC=C(COC(=O)[C@](C)(O)[C@]1(C)O)C23 (stereo not given in full) | / | / | / | / | 9.9% | / | /
COC(=O)N1CCN(c2ccc(Cl)c(Cl)c2)CC1 | 30.1µM* | -0.6% | 10.9% | 1.7% | 0.2% | 23.9µM* | 30.1µM*
Cc1cc(=O)oc2c1c(C)nn2-c1nn[nH]n1 | -0.7% | i | ? | -8.1% | ? | / | /
Cc1cc(/C=C2\C(=O)NC(=O)N(c3cccc(F)c3)C2=O)c(C)n1-c1cc(C(=O)O)cc(C(=O)O)c1 | -12.9% | ? | 35.0% | ? | 8.6% | / | /
O=C1C=C(NCc2ccc(Cl)cc2Cl)C2(CCCCC2)O1 | 10.7µM* | -6.4%[11.5 µM] | -4.1% | -2.4% | -5.8% | 5.36µM* | 16.9µM*
CC(C)c1ccc(N2C(=O)NC(=O)/C(=C\C=C\c3ccco3)C2=O)cc1 | -17.3% | -7.4% | -13.7% | ? | 37.0% | / | /
C/C(=N\NC(=O)CNc1cccc(Cl)c1C)C1CC1 | 21.3µM* | -9.8% | 1.2% | -0.5% | -1.2% | ? | ?
Oc1ccc(/C=N/NC(=S)Nc2cccnc2)c(O)c1O | ? | -9.5% | 4.47µM* | ? | 50.1µM* | 3.01µM* | 7.57µM*
CC(C)c1ccc(N2C(=O)NC(=O)/C(=C\c3cnc(-c4ccccc4)nc3)C2=O)cc1 | -4.4% | -2.6% | ? | ? | -22.2% | / | /
Cc1ccc(OCC(=O)Nc2ccc(Cl)cc2C(=O)c2ccccc2)c(Br)c1 | / | / | -3.2% | -2.9% | -5.1% | / | /
O=C(COC(=O)Cc1ccc(Cl)cc1)NCc1ccco1 | ? | -23.9% | ? | -11.1% | -1.0% | 8.49µM* | 6.75µM*

Assay outcomes (PubChem BioAssay)
